# High-throughput results (PubChem BioAssay)
# TDP1 cell CPT: qHTS for Inhibitors of human tyrosyl-DNA phosphodiesterase 1 (TDP1): qHTS in cells in presence of CPT | chicken DT40 Tdp1-/-;hTDP1 cells + 20 nM CPT, ATP luminescence, 48 h | Potency, µM (titrated, usually from 46.2 µM), without a hit: top-dose activity change, negative = growth inhibition, usual class: inhibitors | 420,000 tested, 12% active | AID 686979, 2013; note: potency is the fitted concentration of half-maximal effect; nearly all actives have a fitted effect of over 55% in size
#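 Cell growth measured by CellTiter-Glo luminescence after a minimum 48 h, 37 C compound exposure with 20 nM CPT in Tdp1-knockout DT40 cells stably expressing hTDP1, seeded 400/well; qHTS titration format.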
# 12-LOX inh: Primary qHTS assay for inhibitors of human arachidonate 12S-lipoxygenase (ALOX12): Round 2 | Polyunsaturated fatty acid lipoxygenase ALOX12 (Homo sapiens), P18054 | purified 12hLO, xylenol orange hydroperoxide absorbance | Potency, µM (series often up to 108 µM), for inactives: at the top dose activity change, negative = inhibition, most hits filed as inhibitors | 580,000 tested, 1.1% active | AID 1671190, 2021; note: potency is the fitted concentration of half-maximal effect
# Target sequence (P18054 whole entry, looked up): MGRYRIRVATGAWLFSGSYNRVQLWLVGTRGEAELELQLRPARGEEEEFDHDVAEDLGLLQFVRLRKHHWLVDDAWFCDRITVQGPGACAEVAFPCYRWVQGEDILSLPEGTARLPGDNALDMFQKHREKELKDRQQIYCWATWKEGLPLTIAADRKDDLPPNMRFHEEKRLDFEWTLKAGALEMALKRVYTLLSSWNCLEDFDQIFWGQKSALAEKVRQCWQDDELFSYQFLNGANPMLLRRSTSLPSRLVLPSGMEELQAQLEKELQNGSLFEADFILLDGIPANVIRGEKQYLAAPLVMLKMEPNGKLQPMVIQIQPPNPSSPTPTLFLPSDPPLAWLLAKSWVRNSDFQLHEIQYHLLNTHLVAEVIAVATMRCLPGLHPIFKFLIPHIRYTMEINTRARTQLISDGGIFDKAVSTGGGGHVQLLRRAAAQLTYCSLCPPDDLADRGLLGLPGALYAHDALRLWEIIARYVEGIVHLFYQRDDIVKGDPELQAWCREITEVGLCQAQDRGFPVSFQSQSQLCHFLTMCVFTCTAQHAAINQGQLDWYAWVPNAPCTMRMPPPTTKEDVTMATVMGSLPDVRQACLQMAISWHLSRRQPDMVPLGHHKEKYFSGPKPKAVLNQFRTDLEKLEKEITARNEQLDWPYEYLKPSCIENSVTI
#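 Purified human 12hLO (150 nM final) in 25 mM Hepes, 0.01% Triton X-100, pH 7.0 was preincubated 15 min at room temperature with compound. Then 40 uM arachidonic acid was added, 30 min. Hydroperoxide was read by Fe-XO absorbance ratio 573/405 nm.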
# HT1080-NT tox: qHTS for induction of synthetic lethality in tumor cells producing 2HG: qHTS for the HT-1080-NT fibrosarcoma cell line; HT-1080-NT fibrosarcoma viability, CellTiter-Glo ATP luminescence, 48 h; Potency, µM (doses to about 46.1 µM), without a hit: at the top dose activity, negative = less viability, hits mostly cytotoxic; 360,000 tested, 1.6% active;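 note: NT is the 2HG producing partner of a matched IDH1 knockdown line; potency is the fitted concentration of half-maximal effect; 0% = DMSO-treated cells and -100% = media-only wells without cells; nearly all actives have a fitted effect of over 55% in size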
#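 Luminescent CellTiter-Glo readout after 48 hours of compound exposure at 37 degrees C defined viability of HT-1080-NT cells. Activity was normalized to DMSO wells and cell-free media wells; concentration-response curves were fitted and assigned curve classes.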
# HT1080 IDH1KD tx: qHTS for induction of synthetic lethality in tumor cells producing 2HG: qHTS for the HT-1080-IDH1KD cell line | AID 686971, 2013 | HT-1080 IDH1 knockdown viability, ATP luminescence, 48 h | 360,000 tested, 2% active | Potency, µM (series often up to 46.1 µM), for the others: at the highest dose activity, negative = toxicity, hits mostly cytotoxic;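 note: potency is the fitted concentration of half-maximal effect; 0% = DMSO wells and -100% = cell-free medium wells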
#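 Using the IDH1-knockdown HT-1080 line run in the same batch and compound series as the NT line, viability after 48 h at 37 °C was determined by CellTiter-Glo luminescence and expressed as % activity.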
# IL-1B inflam inh: qHTS for Inhibitors of Inflammasome Signaling: IL-1-beta AlphaLISA Primary Screen; THP-1 LPS/ATP IL-1B secretion, AlphaLISA, 16 h; active compounds read low; activity change, % at 57.5 µM; 360,000 tested, 4.7% active; in the data active = activity change below about -50%; inconclusive = mostly about -30% to -49%
#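 Secreted IL-1B measured by AlphaLISA bead assay after 16 h compound exposure of THP-1 cells; compounds (final up to 57.5 uM) added 1 h before LPS (250 ng/mL) and ATP (1.25 mM) stimulation; lower signal means less secretion.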
# TDP1 cell noCPT: qHTS for Inhibitors of human tyrosyl-DNA phosphodiesterase 1 (TDP1): qHTS in cells in absence of CPT | DT40 Tdp1-/- hTDP1 cells, no CPT, ATP luminescence, 48 h | Potency, µM (doses to about 46.2 µM), for inactives: at the highest dose activity change, negative = growth inhibition, hits mostly inhibitors | 420,000 tested, 15% active | AID 686978, 2013; note: potency is the fitted concentration of half-maximal effect; nearly all actives have a fitted effect of over 55% in size
#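 Growth kinetics read by CellTiter-Glo luminescence after ≥48 hr at 37 °C. Cells: DT40 Tdp1-/- stably carrying human TDP1, 400 per well, compound exposure in the absence of CPT (DMSO vehicle).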
# The depositor's hits bear a star; i = inactive; ? = inconclusive; . = no result shown; [ ] = remark or other dose. The full list was thinned out, with hits kept by preference. Unless noted, calls come from the whole dose curve; as a rule, active = well fitted curve in the direction sought with a large enough effect; inconclusive = small, poorly fitted or top-dose-only effect, or another doubt; inactive = no such curve, though single readings can be large; an effect the other way counts as inactive or inconclusive. Unless noted, % is set by controls: 0 for no effect and ±100 for the full control effect.
SMILES,TDP1 cell CPT,12-LOX inh,HT1080-NT tox,HT1080 IDH1KD tx,IL-1B inflam inh,TDP1 cell noCPT
COc1ccc(OC)c2[nH]c(C(=O)N[C@@H](C)C(=O)Nc3ccc4c(c3)OCO4)cc12,.,-11%,.,.,.,.
CC(C)NC(=O)NC(=O)CN(C)Cc1cccc(F)c1,.,41%,.,.,.,.
CCOC(=O)c1sc(N/N=C/c2ccccc2)nc1C,?,?,?,-19%,-5,?
Cc1sc(-n2cccc2)c(C(C)NC(=O)Nc2ccccc2Cl)c1C (stereo not given),?,-14%,.,.,.,?
CCn1c(SCC(=O)Nc2nccs2)nnc1-c1ccc(S(=O)(=O)N2CCCCC2)cc1,?,9%,-10%,-12%,-21,16µM*
CCC(C)NC(=O)Cn1c(=O)n(CCCCCC(=O)NCc2ccccc2Cl)c(=O)c2sccc21 (stereo not given),?,-15%,.,.,.,?
COc1ccc(N2CCN(c3nc(Cl)nc(Nc4ccc(F)cc4)n3)CC2)cc1,18µM*,-2%,-15%,-21%,-79*,18µM*
CCOc1ccc2nc(NC(=O)CSC3=NCCS3)sc2c1,23µM*,4%,-6%,-7%,-92*,?
CCOC(=O)c1ccccc1NC(=O)CN(c1ccccc1C)S(C)(=O)=O,?,0%,2%,-4%,13,16µM*
COc1ccc(NC(=O)CC(c2ccccc2)c2ccco2)cc1 (stereo not given),?,6%,?,-17%,-5,16µM*
COc1ccc(-c2cc(N)n(S(=O)(=O)c3ccc(F)cc3)n2)cc1OC,18µM*,11%[57.4 µM],-1%,0%,3,12µM*
O=C(NCC(c1cccs1)N1CCOCC1)c1ccc(Cl)c([N+](=O)[O-])c1 (stereo not given),?,-10%,7%,-5%,-94*,?
COc1cccc(CNC(=O)c2ccc(NC(=O)C3=CSCCO3)cc2)c1,?,7%,2%,-1%,-12,-16%
S=C(NCc1ccccc1)NNc1nc2ccccc2[nH]1,?,32µM*,-13%,?,1,?
C/C(=N/NC(=O)CNC(=O)c1ccccn1)c1ccccc1,5%,4%,10%,12%,1,9%
Cc1ccc(-c2nc3ccccn3c2Nc2ccccc2C)s1,?,-13%,.,.,.,21µM*
COc1ccc(CN(Cc2cccn2C)S(=O)(=O)c2cccc(C(F)(F)F)c2)cc1,18µM*,0%,-3%,-1%,4,?
Cc1cc(C)nc(N/N=C/c2cc(Br)ccc2O)n1,5.2µM*,0%,-4%,?,126,3.7µM*
Cc1cc(C(=O)NC(=S)Nc2cccc(NC(=O)C(C)C)c2)ccc1[N+](=O)[O-],-17%,?,-5%,-3%,-15,?
O=C(Nc1ccccc1)c1cc(=O)[nH]c2ccccc12,.,-2%,.,.,.,.
CCOC(=O)c1c(-c2ccccc2)csc1NC(=O)c1cc(-c2ccccc2OC)on1,?,?,12%,13%,15,?
CCC(=O)N1CCC2(CC1)CC(N1CCOCC1)CCO2 (stereo not given),.,12%,.,.,.,.
O=C(CNC(=O)c1ccccc1F)NCCOc1cccc(Cl)c1Cl,7%,-1%,0%,-4%,0,-15%
Cc1cccc(OCCNc2cc(N3CCOCC3)ccc2[N+](=O)[O-])c1,?,21%,?,?,-17,?
Cc1ccc(S(=O)(=O)CCC(=O)Nc2nnc(-c3ccco3)o2)cc1,?,13%,6%,-1%,-14,?
SMILES,TDP1 cell CPT,12-LOX inh,HT1080-NT tox,HT1080 IDH1KD tx,IL-1B inflam inh,TDP1 cell noCPT
Cc1cccc2sc(N(CCN(C)C)C(=O)/C=C/c3cccs3)nc12,16µM*,?,?,?,-93*,18µM*
CCOC(=O)N1CCN(C/C(Cl)=C/c2ccccc2)CC1,2%,2.2µM*,4%,-2%,-2,-15%
CCn1cc(C(=O)NC2CCCc3c2cnn3-c2cccc(C)c2C)cn1 (stereo not given),.,-1%,.,.,.,.
CC(=O)[C@@]1(O)C(C)CC2C3C=C(C)C4=Cc5c(cnn5-c5ccccc5)C[C@]4(C)C3C(O)C[C@@]21C (stereo not given in full),4.6µM*,-74%,4.6µM*,21µM*,-91*,5.2µM*
COc1ccc(-c2oc3cc(O)c(OC)c(O)c3c(=O)c2OC)cc1,10µM*,8%,?,21µM*,48,13µM*
COc1ccc(NC(=O)c2ccc(NC(=O)C(C)C)cc2)c([N+](=O)[O-])c1,-4%,-1%,3%,-4%,6,2%
CCCn1nc(C(=O)OCC(=O)c2ccccc2)c2ccccc2c1=O,11%,2%,?,10%,21,-17%
CCCC1O[C@@H]2C[C@H]3[C@@H]4CCC5=CC(=O)C=C[C@]5(C)[C@H]4[C@@H](O)C[C@]3(C)[C@]2(C(=O)CO)O1 (stereo not given in full),-3%,-4%,-3%,9%,-65*,?
N#Cc1cccc(NC(=O)CNc2cccc(S(=O)(=O)N3CCCCC3)c2)c1,?,10%,?,-23%,-8,?
COc1ccccc1-c1nc(NCCc2cnc[nH]2)c2ccccc2n1,?,-2%,.,.,.,?
Cc1onc(-c2c(F)cccc2Cl)c1C(=O)N1CCc2ccccc21,?,2%,-2%,-29%,11,?
COc1ccc(CSc2ccc(-c3nc4ccccn4c3NCc3ccccc3)cc2OC)cc1,9.2µM*,-13%,-25%,-2%,?,8.2µM*
CC(C)N(Cc1ccccc1)C(=O)c1cnc2ccccc2n1,.,-7%,.,.,.,.
CCOC(=O)c1ccc(NC(=O)CSc2nc(=O)n3cccc(C)c3n2)cc1,21µM*,?,1%,2%,?,13µM*
CS(=O)(=O)Nc1ccc(C(=O)NCCSC2CCCCC2)cc1,?,-6%,-5%[9.24 µM],-18%,5,-15%
Cc1cccc(N2CCN(c3ccc4cc(S(=O)(=O)N5CCCCC5)ccc4n3)CC2C)c1 (stereo not given),12µM*,-18%,0%,9%,42,16µM*
CC(C)(C)N1C(=O)c2ccc(C(=O)NCc3ccco3)cc2C1=O,-28%,-24%,2%,-2%,-58*,?
CN(C)/C=C1\Cc2ccccc2C1=O,33µM*,-36%,3%,-6%,-3,-95%
CC(C(=O)N(C)CC(=O)Nc1ccccc1C(F)(F)F)N1CCCC(C(F)(F)F)C1 (stereo not given),.,-57%,.,.,.,.
O=C(NCCn1cc(SCc2ccc(Br)cc2)c2ccccc21)c1cccs1,23µM*,-4%,.,.,.,23µM*
CCOC(=O)N1CCN(CC(=O)N2c3ccccc3CCc3ccccc32)CC1,-18%,-20%,9%,4%,1,?
